Only some compounds are listed: those with a hit (about 2.7% of all), similar ones and a draw of the others.
KDM5B inh: inhibitors of human KDM5B histone demethylase. Potency, µM (top dose mostly 57.7 µM), hits mostly inhibitors. KDM5B demethylase, FDH-coupled NADH fluorescence (FDH is formaldehyde dehydrogenase). Q9UGL1. 220,000 tested, 2.6% active; active = well fitted inhibition curve with a large enough effect; inconclusive = small, poorly fitted or top-dose-only effect; inactive = no such curve, though single readings can be large or run the other way; also: potency is read from the fitted curve at half-maximal effect; 0% is about no effect; nearly all actives have a fitted effect of over 70% in size
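Measured: NADH fluorescence change, 30 min, RT. System: KDM5BΔAP 200 nM final, H3K4me3 peptide, α-KG, Fe(II), ascorbate, NAD⁺ plus FDH, pH 7.5 HEPES. Compounds: titrated, 10 min pre-incubation with enzyme.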
IP6K1 inhibitor: blocks human inositol hexakisphosphate kinase 1; Q92551; IP6K1 kinase, ADP-Glo luminescence, 2 h; stronger effect = lower value; activity change, % (series mostly up to about 58 µM); 140,000 tested, 0.81% active; AID 1645851; in the data active = activity change below about -25%; also: % is scaled to controls: 0 for no effect and ±100 for the full control effect
Target sequence (Q92551 whole entry, looked up): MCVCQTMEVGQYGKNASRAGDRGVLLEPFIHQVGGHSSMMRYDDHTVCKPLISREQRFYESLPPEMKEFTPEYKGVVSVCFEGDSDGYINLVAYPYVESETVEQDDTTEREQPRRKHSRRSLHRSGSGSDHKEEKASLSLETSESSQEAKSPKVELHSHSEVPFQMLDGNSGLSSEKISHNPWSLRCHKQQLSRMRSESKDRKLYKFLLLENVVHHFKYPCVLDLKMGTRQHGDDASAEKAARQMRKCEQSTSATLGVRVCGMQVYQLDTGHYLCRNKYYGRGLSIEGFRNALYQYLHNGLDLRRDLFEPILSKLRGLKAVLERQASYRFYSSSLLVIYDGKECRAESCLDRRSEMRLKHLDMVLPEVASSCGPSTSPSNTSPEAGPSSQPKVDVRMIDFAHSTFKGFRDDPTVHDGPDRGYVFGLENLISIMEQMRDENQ
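ADP-Glo luminescence measures ADP made by human IP6K1 during a 2 h RT reaction with ATP/IP6 (mix at 1.3 mM/130 uM); top library doses 57.5 and 19.1 uM final.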
An asterisk follows results filed as active; i = inactive; ? = inconclusive; · = no result given; ! = a repeat was not active.

SMILES | KDM5B inh | IP6K1 inhibitor
Cc1cccc(-c2nc3cc(C(=O)NCC(C)C)ccc3o2)n1 | · | -3.7
O=C(NC1CCCCCCC1)c1nn(Cc2ccccc2)c(=O)c2ccccc12 | i | ·
COc1ccc(-c2nc(-c3nnn4c3COC(c3ccc(Cl)cc3)C4)no2)cc1OC (configuration not stated) | 28.2µM* | -2.9
Cc1ccccc1-c1cccc(CCOc2cnc3c(ccn3CC(=O)O)c2)c1 | 39.8µM* | -16.2
COc1cc(-c2onc(C)c2C(=O)NCc2cccc(F)c2F)cc(OC)c1OC | 31.6µM* | -7.3
Cc1ccc(C(c2sc3nc(-c4ccco4)nn3c2O)N2CCC(O)CC2)cc1 (configuration not stated) | i | ·
COc1ccnc(-c2nnc3ccc(N4CCc5ccccc5CC4)nn23)c1 | 31.6µM* | -21.7
O=C(Cc1cccc(F)c1)NCc1nnc2ccc(-c3ccc(Cl)cc3)nn12 | 25.1µM* | -5.5
CCOc1ccccc1C(=O)N1CCC(Oc2ncccc2C(=O)N2CCCCC2)C1 (configuration not stated) | i | 1.7
CCOc1ccccc1C(=O)N1CCC2(CC1)CN(c1ncccn1)CC2CO (configuration not stated) | 31.6µM* | 7.0
N#CCOc1ccc(NC(=O)c2ccc3ccccc3n2)cc1 | i | ·
Cc1cc(=O)n(CC(=O)Nc2cccc(Cl)c2)c(N2CCc3ccccc3C2)n1 | 12.6µM* | -3.4
O=C(NCc1cccnc1)C1CCC1 | i | ·
O=C(C1CC1)N1CCC2(CC1)SCC(=O)N2c1ccc(Cl)cc1 | ? | -2.4
CC(=O)NC1CCN(Cc2cccc(-c3cccc(C)c3)c2)CC1 | · | -7.2
CC(C)CCN1CCCCCCNC(=O)[C@@H]2CCC[C@@H]21 | 10µM* | 8.4
CCOC(=O)CNC(=O)c1ccc2c(c1)N(S(C)(=O)=O)CC2 | ? | -7.8
CCCC(C(=O)NC12CC3CC(CC(C3)C1)C2)c1ccccc1 (configuration not stated) | i | ·
O=C(NCC1CC1)c1cccc(OC2CN(Cc3cccc(F)c3)C2)c1 | i | -0.8
O=C(c1cc(-c2ccc(Cl)cc2Cl)c2nncn2n1)N1CCCCC1 | · | 7.5
CCc1ccc(C(=O)CCC(=O)OCc2ccc(C#N)cc2)cc1 | i | ·
Cc1cn2nc(C(=O)NCc3ccccc3C(F)(F)F)cc2c(N2CCSCC2)n1 | ? | 5.5
c1ccc(-c2nc3ncccc3[nH]2)nc1 | 31.6µM*! | 0.1
CN1CC(=O)N(C2CCC2)Cc2c1ncnc2N1CCc2ccccc2C1 | ? | -4.9
CCCN(CCC)CCNC(=O)COCc1cc(-c2cccs2)on1 | i | ·
SMILES | KDM5B inh | IP6K1 inhibitor
O=C(c1ccc(-n2cccc2)cc1)N1CCN(S(=O)(=O)c2c(Cl)cccc2Cl)CC1 | i | ·
O=C1CC2(CCN(Cc3cccnc3)CC2)Oc2ccccc21 | 35.5µM* | -0.1
COc1ccc(Cn2c(=O)c(C(=O)NC3CC3)nc3cccnc32)cc1 | · | 16.2
O=C(NCCN1CCOCC1)c1ccc2c(c1)n(Cc1cccc(F)c1)c(=O)c1ccnn12 | ? | 2.6
Cc1cn2nc(C(=O)Nc3cccc(F)c3C)cc2c(N2CCCC2)n1 | 25.1µM* | 0.0
COCCN1C(=O)[C@@H]2C[C@@H](CN2Cc2ccccc2)Oc2ccccc21 | i | 23.4
Cc1ccc(-c2ccccc2CN2CCC(C(=O)NCC(F)(F)F)CC2)cc1Cl | · | -14.3
CCOc1ccc(NC(=O)c2ccc(Cl)cc2Cl)c2cccnc12 | i | ·
O=C(O)c1ccc(-c2nc3ncccc3[nH]2)cc1 | 28.2µM*! | 6.8
c1ccc(Cn2nc(C3CCOC3)nc2-c2ccoc2)cc1 (configuration not stated) | i | -6.0
O=c1cc(N2CCOCC2)oc2c(-c3ccncc3)nccc12 | 35.5µM* | -4.9
COc1cccc(C(=O)NC2CN(c3ccnc4ccnn34)C2)c1 | · | 25.2
COc1ccc(CN2CCNc3cc(Nc4cccnc4)ncc3C2)cc1O | i | -21.3
O=C(NCc1cccc(Cl)c1)C1CCN(C(=O)c2ccc(-c3cccs3)cc2)CC1 | · | -1.9
Cc1cccc(C)c1NC(=O)COC(=O)CC1Sc2ccccc2NC1=O (configuration not stated) | i | ·
O=C(NC1CCCc2c1[nH]c1ccccc21)c1ccccc1 (configuration not stated) | ? | -4.3
O=C(NCc1ccccc1)c1nc2c(o1)CCN(Cc1ccc(F)cc1F)CC2 | ? | 2.3
O=C(Cn1ccn2nc(-c3ccccc3)c(CO)c2c1=O)NCc1ccc2c(c1)OCO2 | 31.6µM* | 7.1

Bioassay records from PubChem.
